In PubChem BioAssay AID1985 (Southern Research Specialized Biocontainment Screening …, 2009):
Hit rate of the full screen: of about 2,300 compounds, about 1,000 (43%) were called active. The set was probably picked from earlier hits. This is one part of the list. Potency and affinity values are given separately. Unmarked numbers belong to inactive results. How the calls were made is not given here.

test: modified counter assay using GFP fluorescence, PhoP regulon inhibitor project, dose response (AID 1985); settings: S. Typhi, 4 h; series mostly up to 150 µM; inhibition: at the top concentration

| SMILES | inhibition [%] |
| --- | --- |
| c1csc(-n2nc3ccccc3n2)c1 | -6.55 |
| CC1Cc2ccccc2N1C(=O)CN1C(=O)C(=O)N(Cc2ccccc2)C1=O (stereo not drawn) | -20.8 |
| CC(C)(C)SCCNC(=O)c1ccccc1 | 18.5 |
| CCOc1ccc(-c2c[n+]3c(n2-c2ccccc2)CCCCC3)cc1 | -17.4 |
| COCCCNc1c2c(nc3nnnn13)CCCC2 | -4.03 |
| CC(C)(C)c1ccc(OCCNC(=S)Nc2ccccc2)cc1 | -2.57 |
| C#CCOC(=O)c1ccccc1C(=O)OCC#C | 12.4 |
| O=C(NCCCNc1ccnc2cc(Cl)ccc12)c1ccccc1F | -0.31 |
| C=CCNc1nc(-c2ccccc2)nc(-n2ccnc2)n1 | -15.1 |
| CC(Sc1nc2ccccc2o1)C(=O)O (stereo not drawn) | 34.4 |
| O=C(CSc1nc2ccccc2o1)c1cc2ccccc2oc1=O | 25.9 |
| CN(CCO)CC(O)Cn1cnc2c1c(=O)n(C)c(=O)n2C (stereo not drawn) (tested in a mixture with another compound) | 9.5 |
| Cc1ccc(N2CC(C(=O)OCc3ccccc3F)CC2=O)cc1 (stereo not drawn) | -10.2 |
| Cc1cc2oc(=O)cc(CN3CCN(C/C=C/c4ccccc4)CC3)c2cc1O | 19.4 |
| O=C(O)/C=C/c1cn(-c2ccccc2)nc1-c1cc2ccccc2oc1=O | 10.6 |
| Oc1c(Br)cc(Br)cc1Oc1ccc(Br)cc1Br | -3.41 |
| Oc1c(Br)cc(Br)cc1C=Nc1cccc2ncccc12 | 21.8 |

| SMILES | inhibition [%] |
| --- | --- |
| Cc1cccc(N/N=C/c2ccc(O)c(O)c2O)c1 | 26.2 |
| Cc1cc(C)nc(NS(=O)(=O)c2ccc(N3C(=O)C4CC=C(Cl)CC4C3=O)cc2)n1 (stereo not drawn) | -20.4 |
| Cc1cc(C)cc(NC(=O)C(Sc2nnc(C)c(=O)[nH]2)c2ccccc2)c1 (stereo not drawn) | 16.1 |
| Cc1c(C)n(C)c2ccc(C(=O)NCc3cccs3)cc12 | 18.9 |
| Cc1cccc2cc(C(c3nnnn3Cc3ccccc3)N3CCN(C)CC3)c(=O)[nH]c12 (stereo not drawn) | 23.6 |
| CCN(CC)C(=O)CNC(=O)Cc1ccc(Cl)cc1 | -19.9 |
| CCCCc1ccc2[nH]cc(CCN)c2c1 | 14.2 |
| S=C1SCN(Cc2cccnc2)CN1Cc1cccnc1 | 29.1 |
| Cc1nc2nc(COc3ccccc3)nn2c(C)c1Cl | 5.1 |
| O=C(Nc1ccc(N2CCOCC2)c(Cl)c1)c1ccccc1F | 14.4 |
| O=C(Nc1ccc(Nc2ccncc2)cc1)c1ccc([N+](=O)[O-])cc1 | 27.2 |
| Cc1cc2oc(C(=O)NCc3ccncc3)c(C)c2cc1C | -7.42 |
| CC(=O)Nc1cccc(NS(=O)(=O)Cc2ccc(Cl)cc2)c1 | -8.02 |
| COc1ccc2c(c1)CC1(CN2C)C(=O)NC(=O)N(CCc2ccccc2)C1=O (stereo not drawn) | 18.7 |
| Cc1ccc(C(=O)O)cc1N=Cc1cc(Br)cc(Br)c1O | -3.47 |
| Nc1ccc(S(=O)(=O)c2ccc(N)cc2)cc1 | 1.39 |
